# Only some compounds are listed: those with a hit (about 0.64% of all), similar ones and a draw of the others.
# AI-2 QS modul: modulates the Vibrio harveyi AI-2 quorum sensing system | activity change, % at 7.5 µM | Vibrio harveyi JMH597 AI-2 luminescence/OD600 ratio, 9 h; stronger effect = lower value; strain lacks LuxN and CqsS sensors; 0 = neutral-control median | 300,000 tested, 0.4% active; in the data active = activity change below about -75%, passing the limit was not always enough; inconclusive = no clear call, values can overlap the other calls;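 note: luminescence divided by OD600 gain over 9 h not by final OD600 alone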
# PDI inh: blocks human protein disulfide isomerase activity; P07237; PDI insulin aggregation turbidity, A650, 90 min; inhibition, % at 10 µM; 350,000 tested, 0.052% active;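 active = mean inhibition across replicates of 30% or more, whatever share of single replicates reach that level; inconclusive = mean inhibition below 30% while every single replicate reaches 30%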
# Vif inh: HIV Vif inhibition; HEK293T cells, Vif self-association by quenched fluorescence, imaging, 24 h; inhibition, % at 7.49 µM; 340,000 tested, 0.35% active; AID 602346; in the data active = inhibition above about 50%, passing the limit was not always enough; inconclusive = no clear call, values can overlap the other calls; inactive = below about 31%
# PvdQ inh: blocks Pseudomonas aeruginosa PvdQ acylase activity | inhibition, % at 10 µM | purified PvdQ acylase, fluorescence plate reader | 340,000 tested, 0.063% active | AID 488965; in the data active = inhibition above about 30%, passing the limit was not always enough; inconclusive = no clear call, values can overlap the other calls;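 note: 0% = vehicle neutral wells and 100% = reference inhibitor wells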
# ERp5 inh: ERp5 (human) disulfide isomerase inhibition; 350,000 tested, 0.05% active; inhibition, % at 9.99 µM; ERp5 insulin aggregation, absorbance 650 nm, 90 min;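 active = mean replicate inhibition above about 25%, with every replicate also reaching it, limit read from the data, passing the limit was not always enough; inconclusive = only one of those two criteria met; inactive = neither criterion met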
# Target sequence (Q15084 whole entry, looked up): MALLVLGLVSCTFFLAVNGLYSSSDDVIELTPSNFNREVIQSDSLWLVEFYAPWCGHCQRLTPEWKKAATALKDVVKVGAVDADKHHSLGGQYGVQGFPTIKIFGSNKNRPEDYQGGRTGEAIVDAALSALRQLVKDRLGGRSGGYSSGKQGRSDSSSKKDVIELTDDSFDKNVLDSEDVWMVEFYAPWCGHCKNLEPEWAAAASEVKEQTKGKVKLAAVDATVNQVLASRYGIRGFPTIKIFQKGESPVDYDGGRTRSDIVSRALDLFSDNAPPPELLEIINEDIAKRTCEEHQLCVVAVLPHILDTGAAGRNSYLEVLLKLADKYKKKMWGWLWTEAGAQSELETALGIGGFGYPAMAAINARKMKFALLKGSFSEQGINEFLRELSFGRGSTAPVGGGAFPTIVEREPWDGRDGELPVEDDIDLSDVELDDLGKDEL
# The depositor's hits bear a star; i = inactive; ? = inconclusive; · = not tested or not shown.
SMILES,AI-2 QS modul,PDI inh,Vif inh,PvdQ inh,ERp5 inh
O=C1NC(Cc2ccccc2)c2nc3ccccc3c(=O)n2-c2ncccc21 (stereo not given),·,1,1,·,5
CC(C)C#Cc1cnc2c(c1)C(=O)N([C@H](C)CO)C[C@@H](C)[C@H](CN(C)Cc1ccccc1F)O2,·,·,·,·,0
N#C/C(=C\c1ccc(N2CCOCC2)o1)C(=O)NC1CCCCC1,12,-6,i,5,3
O=Nc1[nH]c(=O)c(/C=C(\O)c2ccccc2)nc1NO,-3,13,106*,-2,3
COc1ccc(OCCCC(=O)Nc2ncn[nH]2)cc1,3,6,51*,-5,-1
COc1ccc(NC(=O)Nc2ccc3c(c2)CC(=O)N([C@H](C)CO)C[C@H](C)[C@@H](CN(C)S(=O)(=O)c2ccccc2)O3)cc1,·,·,·,·,1
O=C(COC(=O)c1n[nH]c2ccccc12)Nc1cccc(S(=O)(=O)N2CCOCC2)c1,-11,7,3,-4,-1
CO[C@@H]1CC[C@@H]2CCOc3c(C#N)cccc3C(=O)N(C)C[C@H](c3ccccc3)CC(=O)N(C)C[C@H]1O2,·,·,·,·,0
C=CCn1c(SCC(=O)Nc2cc(C)on2)nnc1C1COc2ccccc2O1 (stereo not given),26,7,-4,-13,-7
O=C(N/N=C/c1ccc(-c2ccc([N+](=O)[O-])cc2)o1)C(O)c1ccccc1 (stereo not given),20,19,-2,-4,2
C[C@@H]1CN([C@@H](C)CO)C(=O)c2cc(-c3cccnc3)cnc2O[C@H]1CN(C)C(=O)C1CC1,·,·,·,·,13
COc1cccc(Oc2nnnn2-c2ccccc2)c1,10,8,-8,4,2
Cc1nnc(SCCn2c(N(C)Cc3ccccc3)nc3c2c(=O)[nH]c(=O)n3C)s1,29,·,62*,17,-1
Cc1cc(C)c2c(CN3CCN(Cc4ccccc4)CC3)cc(=O)oc2c1,23,11,104*,-22,-1
CCN1CCc2c(sc(NC(=S)NC(=O)c3ccc(Cl)cc3)c2C(N)=O)C1,-12,1,51*,10,-1
CC1CCN(CCCNC(=O)c2ccc3c(=O)n(CCc4ccccc4)c(=O)[nH]c3c2)CC1,14,-3,52*,-11,·
COc1ccc(-c2csc(NC(=O)C3CCN(C(=O)c4ccc(F)cc4)CC3)n2)cc1OC,19,1,-15,-13,29*
Cc1cc(-c2nnc(SCC(=O)Nc3ccccc3F)n2N)n[nH]1,26,-9,-4,4,·
Cc1noc(C)c1NC(=O)N(C)C[C@H]1Oc2c(NS(=O)(=O)c3cn(C)cn3)cccc2C(=O)N([C@@H](C)CO)C[C@@H]1C,·,·,·,·,1
COC(=O)c1c(NC(=O)Cc2ccccc2)sc2c1CCN(C(C)C)C2,24,·,·,2,0
Cc1ccc(Nc2nc(N)nc(CSc3nnc(-c4ccncc4)o3)n2)cc1,·,-3,83*,-10,·
COc1ccc(CC(=O)OCC(=O)Nc2cccc(Br)c2)cc1,-76*,24,74*,8,?
O=C(CCS(=O)(=O)c1ccccc1)N(CCCN1CCOCC1)c1nc2ccccc2s1,6,38*,-10,-13,-8
Cc1ccc(Cc2nc(-c3ccccn3)no2)cc1,-85*,-2,·,-16,·
C[C@@H]1CN([C@@H](C)CO)C(=O)c2cc(NC(=O)Nc3cccc4ccccc34)ccc2O[C@H]1CN(C)C(=O)Nc1ccc(F)cc1,·,·,·,·,1
SMILES,AI-2 QS modul,PDI inh,Vif inh,PvdQ inh,ERp5 inh
Cc1ccc2c(c1)Oc1ccc(NC(=O)CCl)cc1C(=O)N2,7,92*,-2,-13,·
C/C(=N\Nc1ccc(Cl)c(C(=O)O)c1)c1cccc2ccccc12,21,5,65*,-16,7
COc1ccc(N=C2SCC(=O)N2c2ccc(OC)cc2)cc1,13,-7,-11,7,6
O=C(NC1CCCCC1)c1cc([N+](=O)[O-])ccc1N1CCCC1,5,-14,·,-1,2
COC(CNC(=O)C1CCN(C(=O)c2cc3oc(C)cc3n2Cc2c(F)cccc2Cl)CC1)OC,22,-11,55*,3,?
CS(=O)(=O)Nc1ccc2c(c1)[C@@H]1C[C@H](CC(=O)O)O[C@@H](CO)[C@@H]1O2,·,·,·,·,-6
Cc1cccc(Oc2coc3cc(OC(=O)c4cc5ccccc5oc4=O)ccc3c2=O)c1,8,-5,23,-16,·
O=C(OCc1ccccc1)c1ccccc1,-4,·,11,-11,-1
COc1cc(C(=O)N/N=C/c2sccc2C)cc(OC)c1OC,13,2,75*,-12,2
O=C(Cn1nc2ccccc2n1)N/N=C/c1cc([N+](=O)[O-])ccc1O,-86*,0,-4,-2,0
COc1ccc(-c2nnc(SCc3ccccc3F)o2)cc1,-55,-1,·,-24,·
COc1ccc(CNC(=O)COC(=O)c2cc(S(=O)(=O)N3CCOCC3)ccc2O)cc1OC,·,-1,51*,-9,1
O=C(CNC(=O)c1ccc([N+](=O)[O-])cc1)N/N=C\c1ccc(OC(=O)c2ccccc2)cc1,-5,-4,50*,1,·
Cc1nonc1C(=O)N/N=C/c1ccncc1,15,6,-21,-5,-5
COc1cccc(N2CCN(C(=O)c3ccc(CS(=O)c4ccc(C)cc4)o3)CC2)c1 (stereo not given),20,-7,56*,-10,·
c1ccc(Cc2nc(-c3ccccn3)no2)cc1,-48,0,4,-7,·
N#CC(c1ccc(Cl)nn1)c1c(F)cccc1Cl (stereo not given),4,11,-3,66*,-12
N#CCC(=O)Nc1ccc(C(=O)NNC(=S)NC2CCCCC2)cc1,·,-8,124*,·,1
O=C(c1cc(-c2ccncc2)nc2ccccc12)N1CCN(Cc2ccccc2)CC1,·,-2,51*,-1,-6
CN(Cc1ccccc1C#N)S(=O)(=O)c1cccs1,21,12,-7,-6,0
CCOC(=O)Nc1oc2ccccc2c(=O)c1CN1CCOCC1,11,-4,54*,3,-1
S=c1[nH]ccn1-c1ccccc1Cl,12,8,1,-11,-1
COc1ccc(S(=O)(=O)N(C)C[C@H]2Oc3c(NC(=O)NC(C)C)cccc3C(=O)N([C@@H](C)CO)C[C@@H]2C)cc1,·,·,·,·,-1
CN1C(=O)c2cc(NC(=O)NC3CCCC3)ccc2OC[C@H]2O[C@H](CC(=O)NCC3CC3)CC[C@@H]21,·,·,·,·,2
CC(C)(C)c1cc(NC(=O)c2ccco2)no1,14,8,1,-4,28*

# From PubChem BioAssay
